Bioassay records: PubChem, National Center for Advancing Translational Sciences (NCATS)
Compounds with a hit are over-represented: about 3.6% of the library has one in this group of screens.
Giardia FBPA inh: inhibitors of Giardia lamblia fructose-1,6-bisphosphate aldolase. A8B2U2. 290,000 tested, 0.71% active. purified Giardia FBPA. AID 2451. Potency, µM (highest dose often 59.6 µM), most hits filed as inhibitors; note: nearly all actives have a fitted effect of over 55% in size
Target sequence (A8B2U2 whole entry, looked up): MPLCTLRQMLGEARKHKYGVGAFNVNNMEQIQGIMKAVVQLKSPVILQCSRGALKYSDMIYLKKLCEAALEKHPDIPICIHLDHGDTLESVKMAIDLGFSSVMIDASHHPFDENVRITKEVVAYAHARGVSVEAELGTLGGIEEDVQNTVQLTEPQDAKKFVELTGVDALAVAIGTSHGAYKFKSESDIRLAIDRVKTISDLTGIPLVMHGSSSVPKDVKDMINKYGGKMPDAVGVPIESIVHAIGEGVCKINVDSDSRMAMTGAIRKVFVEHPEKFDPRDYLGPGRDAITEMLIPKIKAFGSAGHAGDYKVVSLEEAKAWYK
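Giardia FBPA (40 nM reagent) was preincubated 10 min at RT with compound (up to 57.5 uM final), then substrate plus GAPDH/TPI/NAD/arsenate coupling system with diaphorase/resazurin was added; resorufin fluorescence (525/598 nm) was read after 20 min.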
AmpC inh detg: blocks E. coli AmpC beta-lactamase in detergent assay; AmpC hydrolysis of nitrocefin, absorbance 480 nm, 0.01% Triton; 370,000 tested, 0.041% active; AID 485294; Potency, µM (highest dose often 114 µM), hits mostly inhibitors; P00811; note: nearly all actives have a fitted effect of over 25% in size
Target sequence (P00811 whole entry, looked up): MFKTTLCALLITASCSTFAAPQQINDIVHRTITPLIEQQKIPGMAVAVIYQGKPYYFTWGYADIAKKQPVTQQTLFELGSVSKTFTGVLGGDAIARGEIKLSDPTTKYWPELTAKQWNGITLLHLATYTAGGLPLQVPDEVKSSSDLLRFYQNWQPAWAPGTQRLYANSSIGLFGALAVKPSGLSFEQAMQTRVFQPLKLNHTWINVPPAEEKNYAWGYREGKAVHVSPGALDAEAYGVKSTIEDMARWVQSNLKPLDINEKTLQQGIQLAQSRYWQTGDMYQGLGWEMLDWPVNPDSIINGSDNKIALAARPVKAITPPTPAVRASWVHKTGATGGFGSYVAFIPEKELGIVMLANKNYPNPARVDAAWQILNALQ
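AmpC (5.3 nM in the dispensed reagent) in 20 mM phosphate pH 7.0 with 0.01% (detergent screen) or 0.0001% Triton X-100 was preincubated with compounds for 15 min at room temperature. Nitrocefin was then added from an 800 uM solution, and hydrolysis was followed at 480 nm.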
AmpC no deterg: inhibitors of E. coli AmpC beta-lactamase without detergent. AmpC nitrocefin hydrolysis, absorbance 480 nm, 0.0001% Triton. Potency, µM (top dose mostly 57.1 µM), most hits filed as inhibitors. 330,000 tested, 0.52% active. AID 485341; note: nearly all actives have a fitted effect of over 20% in size
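20 mM phosphate pH 7.0 + 0.01% (detergent screen) or 0.0001% Triton X-100; 5.3 nM AmpC reagent; cpd preinc 15 min RT; nitrocefin (800 uM stock) to start; A480 q20 s × 4 min; Activity was normalised to no-enzyme and no-compound control wells.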
Sm TGR inh: blocks Schistosoma mansoni thioredoxin glutathione reductase. purified TGR, DTNB reduction, TNB absorbance 405 nm. Potency, µM (doses to about 114 µM), most hits filed as inhibitors. 360,000 tested, 3% active. Q962Y6. AID 485364; note: nearly all actives have a fitted effect of over 60% in size
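Kinetic colorimetric format: TGR-catalysed, NADPH-driven DTNB reduction monitored via TNB absorbance. Enzyme dispensed at 20 nM; compound exposure 15 min at room temperature before reaction start.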
Each line names hits and unclear results; the compound was inactive in the other large screens. Calls come from the whole dose curve; as a rule, active = well fitted curve in the direction sought with a large enough effect; inconclusive = small, poorly fitted or top-dose-only effect, or another doubt; inactive = no such curve, though single readings can be large; an effect the other way counts as inactive or inconclusive.

COc1ccc(NC(=O)c2c(NCc3ccc(C)o3)sc3c2CCCCC3)c(OC)c1	Sm TGR inh 2.8µM (no result: Giardia FBPA inh, AmpC no deterg)
COc1cc(-c2nnc(NC(=O)CCS(=O)(=O)c3ccccc3)o2)cc(OC)c1OC	Sm TGR inh 28µM (no result: Giardia FBPA inh)
c1ccc(-c2onc(-c3ccco3)c2-c2ccc3[nH]ccc3c2)cc1	AmpC inh detg inconclusive, Sm TGR inh 44.7µM
CCOC(=O)c1cnc(SC2CC(=O)N(c3ccccc3)C2=O)nc1N (stereo unspecified)	none
O=C1CC(N2CCN(c3ccc(Cl)cc3)CC2)C(=O)N1c1ccc(F)cc1 (stereo unspecified)	Sm TGR inh inconclusive
COc1ccc(C[C@@H]2CN3C(=NC[C@@H]3C)N2CCNC(=O)c2ccc(C)c(Br)c2)cc1	none
O=C1CC(N2CCCN(C3CC(=O)N(c4ccc(F)cc4)C3=O)CC2)C(=O)N1c1ccc(F)cc1 (stereo unspecified)	Sm TGR inh 20µM
COc1ccc(-c2csc(NC(=O)CCS(=O)(=O)c3ccccc3)n2)c(OC)c1	Sm TGR inh 14µM
O=C(Nc1ccccc1CC[N+](=O)[O-])N1CCN(c2ccccc2)CC1	Sm TGR inh 2.2µM
CCOC(=O)N1CCC(Nc2c(NCCCOC)c(=O)c2=O)CC1	AmpC no deterg 0.251µM
CCOCCCNC(=O)CS(=O)(=O)Cc1nc(-c2cccc(OC)c2)oc1C	Sm TGR inh 45µM
O=C(N/N=C/C=C/c1ccco1)/C(=C/c1ccccc1)NC(=O)c1ccccc1	AmpC inh detg inconclusive, Sm TGR inh 45µM
CS(=O)(=O)Nc1ccc(-c2nc3ccccc3s2)cc1	none (no result: Giardia FBPA inh, AmpC no deterg)
Cc1ccccc1CNC(=O)c1ccc(-c2nc(CS(=O)(=O)c3ccccc3)c(C)o2)cc1	Sm TGR inh inconclusive (no result: Giardia FBPA inh, AmpC no deterg)
Cc1cc(C)n(-c2ccc(NN=C(C#N)C#N)cc2)n1	Giardia FBPA inh inconclusive, Sm TGR inh 32µM
O=C(O)CCc1ccc(-c2cccs2)n1NC(=O)c1ccc(Cl)cc1Cl	none
C=C1N(C)c2cc([N+](=O)[O-])c(N)cc2C1(C)C	Giardia FBPA inh 4.5µM, Sm TGR inh 20µM
CCOC(=O)c1cc(OC(=O)c2cccs2)n(-c2ccccc2)n1	AmpC inh detg inconclusive, Sm TGR inh 39.8µM
CC(=O)Nc1ccc(NC(=O)CC2Nc3cccc4cccc(c34)NC2=O)cc1 (stereo unspecified)	Sm TGR inh inconclusive
COc1cc(SC)ccc1C(=O)N(Cc1ccccc1)c1ccccn1	AmpC inh detg inconclusive
CC=C1COC(C(=O)NCCOCCO)(C(F)(F)F)C=C1C=C(C)C (stereo unspecified)	none (no result: AmpC inh detg, AmpC no deterg, Sm TGR inh)
CCOC(=O)N1CCC(c2cc(=O)n3[nH]c(C)c(-c4ccc(F)cc4)c3n2)CC1	AmpC inh detg inconclusive, AmpC no deterg 25µM
CC1C(NC(=O)/C(=N/OC(C)(C)C(=O)O)c2csc(N)n2)C(=O)N1S(=O)(=O)O (stereo unspecified)	none (no result: AmpC inh detg, AmpC no deterg, Sm TGR inh)
CCC(CC)c1nn2c(N)c(/C=C3\C(C)=Nc4ccccc43)c(=O)nc2s1	AmpC no deterg 7.9µM
Cc1ccc(O)c(-c2[nH]ncc2C(=O)c2ccc(Br)cc2)c1	AmpC no deterg 5µM
CCCCn1c(C(C)NC(=O)CC)nc2ccccc21 (stereo unspecified)	AmpC inh detg inconclusive
O=C(O)C1=CC(O)[C@@H](O)C(O)C1 (stereo partly specified)	none (no result: AmpC inh detg, AmpC no deterg, Sm TGR inh)
C[C@@]1(C(=O)O)NCCc2cc(O)c(O)cc21	Giardia FBPA inh 13µM (no result: AmpC inh detg, AmpC no deterg, Sm TGR inh)
OCC1(Cc2ccccc2)CCCN(Cc2c[nH]c3ccccc23)C1 (stereo unspecified)	none
CC1(C)CC(N2CCN(CCO)CC2)=CC(=S)N1	Giardia FBPA inh inconclusive, Sm TGR inh 40µM
O=[N+]([O-])c1c(NCCCO)cc(N2CCCCCC2)c2nonc12	Sm TGR inh 11.2µM
CN(C)S(=O)(=O)c1ccc(NC(=O)CN2C(=O)NC3(CCCC3)C2=O)cc1	none
CCc1ccc(S(=O)(=O)Nc2cccc(-c3ccc(N4CCCCC4)nn3)c2)s1	none (no result: Giardia FBPA inh, AmpC no deterg)
COCCn1c(SCC(=O)NCc2ccco2)nnc1C(C)C	Sm TGR inh 44.7µM
COc1ccc(N2C(=O)[C@@H]3[C@H](C2=O)[C@H](C(C)=O)N2c4ccccc4C=C[C@@H]32)cc1	Sm TGR inh inconclusive
COc1cc(C(CCN2CCCCC2)c2c(OC)cc(OC)c3c(-c4ccccc4)cc(=O)oc23)cc(OC)c1OC (stereo unspecified)	Sm TGR inh 45µM
COc1cc(-c2ccc(Nc3ccccc3C(=O)O)c(OC)c2)ccc1Nc1ccccc1C(=O)O	Giardia FBPA inh inconclusive, Sm TGR inh 45µM
O=C(CSc1nn(-c2ccccc2)c(=S)s1)Nn1cnnc1	none
CCC1C/C(=C\c2cc(OC)c(OC)cc2OC)C(=O)/C(=C/c2cc(OC)c(OC)cc2OC)C1 (stereo unspecified)	none
Oc1ccc(/C=N/N2CCOCC2)c(O)c1O	Giardia FBPA inh 5.6µM
CC(c1ccccc1)N1C(=O)CC(Sc2ncccc2C(=O)O)C1=O (stereo unspecified)	AmpC inh detg inconclusive, Sm TGR inh 35.5µM
CCn1c(SCC(=O)NCc2ccco2)nnc1-c1cccs1	Sm TGR inh 10µM
O=C1CC(N2CCCCC2)C(=O)N1c1ccccc1 (stereo unspecified)	AmpC inh detg inconclusive, Sm TGR inh 31.6µM
Cc1nn(C(C)C(=O)NCCCN2CCCCCC2)c(=O)c2cc3sccc3n12 (stereo unspecified)	Sm TGR inh inconclusive (no result: Giardia FBPA inh)
COc1cccc(N2CC(C(=O)NNC(=O)c3ccc(Cl)cc3)CC2=O)c1 (stereo unspecified)	none
COCCn1c(SCC(=O)c2ccc3c(c2)OCCO3)nnc1C(C)C	Sm TGR inh inconclusive
Cc1ccc(S(=O)(=O)N2CC2(C)CCl)cc1 (stereo unspecified)	Sm TGR inh 50.1µM
Cc1nonc1C(=O)N/N=C/c1cccc(O)c1	AmpC inh detg inconclusive, Sm TGR inh 11µM
O=C(NC1CC1)C1CCN(S(=O)(=O)c2cc([N+](=O)[O-])ccc2Cl)CC1	Sm TGR inh inconclusive (no result: Giardia FBPA inh)
COc1cc2c3c(c1)/C(=C1/SC(NC(C)=O)=NC1=O)C(=O)N3C(C)(C)C=C2C	Sm TGR inh 39.8µM
NC(=O)c1c(NC(=O)CSc2nnc(Cc3ccccc3)n2Cc2ccco2)sc2c1CCC2	Sm TGR inh 25.1µM
COc1ccc(CNc2cc(NCCCO)c([N+](=O)[O-])c3nonc23)cc1	Giardia FBPA inh inconclusive, Sm TGR inh 22.4µM
Cc1ccc(OCC(=O)N/N=C/C=C/c2ccco2)c(Br)c1	Sm TGR inh 28µM
Cc1noc(C)c1NC(=O)Nc1cccc2c1O[C@H](CN(C)S(=O)(=O)c1cccs1)[C@@H](C)CN([C@H](C)CO)C2=O	none (no result: Giardia FBPA inh, AmpC inh detg, Sm TGR inh)
CCOC(=O)c1c(NC(=O)CSc2nnc(-c3c[nH]c4ccccc34)n2CC)sc2c1CCCC2	AmpC no deterg 1.41µM
Cc1ccc(S(=O)(=O)N2CCN(C(=O)C3CCN(C(=O)c4ccccc4C)CC3)CC2)cc1C	none
N=c1sccn1CC(=O)Nc1ccc(Cl)cc1[N+](=O)[O-]	Sm TGR inh 40µM
COc1ccc(-c2c3c([nH]c(=S)c2C#N)CCC3)cc1	Giardia FBPA inh inconclusive, AmpC inh detg inconclusive, Sm TGR inh 45µM
